# Assay outcomes (PubChem BioAssay)
# TDP1 cell CPT: growth inhibition of DT40 Tdp1-/-;hTDP1 cells with camptothecin (screen for TDP1 inhibitors). chicken DT40 Tdp1-/-;hTDP1 cells + 20 nM CPT, ATP luminescence, 48 h. Potency, µM (top dose mostly 46.2 µM), without a hit: at the top dose activity change, negative = growth inhibition, actives largely listed as inhibitors. 420,000 tested, 12% active; also: potency is read from the fitted curve at half-maximal effect; % is scaled to controls: 0 for no effect and ±100 for the full control effect; nearly all actives have a fitted effect of over 55% in size
#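 Chicken DT40 Tdp1-/- cells complemented with human TDP1, 400 cells/well, exposed to compounds plus 20 nM camptothecin for at least 48 h at 37 C; viability read as ATP content by CellTiter-Glo luminescence.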
# IL-1B inflam inh: blocks inflammasome-driven IL-1 beta release; THP-1 LPS/ATP IL-1B secretion, AlphaLISA, 16 h; stronger effect = lower value; activity change, % at 57.5 µM; 360,000 tested, 4.7% active; in the data active = activity change below about -50%; inconclusive = mostly about -30% to -49%; also: % is scaled to controls: 0 for no effect and ±100 for the full control effect
#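 Secreted IL-1B measured by AlphaLISA bead assay after 16 h compound exposure of THP-1 cells; compounds (final up to 57.5 uM) added 1 h before LPS (250 ng/mL) and ATP (1.25 mM) stimulation; lower signal means less secretion.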
# D3 ag: activates the human D3 dopamine receptor; P35462; D3R DiscoveRx beta-arrestin cells, luminescence, 90 min; max activation, %; 410,000 tested, 0.58% active; in the data active = max activation above about 30%; also: 0% is about no effect
# Target sequence (P35462 whole entry, looked up): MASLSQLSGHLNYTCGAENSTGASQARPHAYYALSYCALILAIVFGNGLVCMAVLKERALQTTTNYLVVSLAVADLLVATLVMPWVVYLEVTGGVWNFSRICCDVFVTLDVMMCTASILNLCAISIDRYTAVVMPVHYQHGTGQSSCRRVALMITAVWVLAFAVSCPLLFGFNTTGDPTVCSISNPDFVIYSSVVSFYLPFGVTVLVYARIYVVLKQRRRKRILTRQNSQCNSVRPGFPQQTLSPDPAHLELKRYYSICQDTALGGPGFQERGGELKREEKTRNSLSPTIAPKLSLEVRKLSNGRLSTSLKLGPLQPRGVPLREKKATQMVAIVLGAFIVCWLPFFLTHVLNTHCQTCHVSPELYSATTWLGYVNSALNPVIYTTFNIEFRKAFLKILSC
#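 Cells at 1500/well, incubated overnight, then treated with pinned compounds (dopamine as control) for 90 min at 37 degrees C. DiscoveRx reagent added for 30 - 60 minutes at room temperature; luminescence read.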
# DT40 TDP1 no CPT: qHTS for Inhibitors of human tyrosyl-DNA phosphodiesterase 1 (TDP1): qHTS in cells in absence of CPT; 420,000 tested, 15% active; DT40 Tdp1-/- hTDP1 cells, no CPT, ATP luminescence, 48 h; Potency, µM (series often up to 46.2 µM), inactives show top-dose activity change, negative = growth inhibition, hits mostly inhibitors; AID 686978, 2013; also: potency is read from the fitted curve at half-maximal effect; % is scaled to controls: 0 for no effect and ±100 for the full control effect; nearly all actives have a fitted effect of over 55% in size
#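 Seeded 400 DT40-hTDP1 cells/well (vehicle DMSO, no 20 nM CPT); pinned compounds; ≥48 hr at 37 °C; CellTiter-Glo luminescence as viability measure.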
# ClpP mod: qHTS Assay for Activators of ClpP; purified B. subtilis ClpP, FRET peptide cleavage, 20 min; Potency, µM (top dose mostly 57.5 µM), for inactives: top-dose activity change, negative = active; 340,000 tested, 1.9% active; active = well fitted falling curve with a large enough effect; inconclusive = small, poorly fitted or top-dose-only effect; inactive = no such curve, though single readings can be large or run the other way; also: potency is read from the fitted curve at half-maximal effect; the source files actives as falling curves though it sought activators and does not explain the sign; nearly all actives have a fitted effect of over 65% in size
# Target sequence (P80244 whole entry, looked up): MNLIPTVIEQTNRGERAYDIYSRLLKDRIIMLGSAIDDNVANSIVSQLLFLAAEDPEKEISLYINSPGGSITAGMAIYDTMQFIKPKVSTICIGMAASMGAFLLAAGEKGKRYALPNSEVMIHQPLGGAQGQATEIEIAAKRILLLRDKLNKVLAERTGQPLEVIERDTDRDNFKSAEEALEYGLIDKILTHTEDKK
#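 Purified B. subtilis ClpP, 10 microg/mL final in Tris/HCl pH8 with KCl, BSA, glycerol and Tween-20, cleaved an Abz/nitrotyrosine-quenched decapeptide. Fluorescence (ex 320, em 430) was read at 0 and 20 min at room temperature. Delta was normalized to 5.8 microM ADEP and DMSO/no-enzyme controls.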
# DRD3 antagonist: blocks the human D3 dopamine receptor; P35462; D3R cells, DiscoveRx beta-arrestin luminescence, antagonist mode; stronger effect = lower value; max response, negative = inhibition, %; 360,000 tested, 2.5% active; in the data active = max response below about -50%; inconclusive = no clear call, values can overlap the other calls; also: % is scaled to controls: 0 for no effect and ±100 for the full control effect
#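 Cells expressing the human receptor were seeded at 1500 cells/well, incubated overnight at 37 degrees C in 5% CO2, then exposed to library compounds with dopamine controls for 90 minutes at 37 degrees C before luminescent detection.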
# * marks the source's active call; other numbers are inactive results; ? = inconclusive; / = not tested or not shown; [ ] = another dose, or the depositor's remark. This is a sample that favours compounds with a hit; in the whole collection about 21% have one here. Unless noted, calls follow the shape of the dose curve; as a rule, active = well fitted inhibition curve with a large enough effect; inconclusive = small, poorly fitted or top-dose-only effect; inactive = flat fitted curve, though single readings scatter.
SMILES,TDP1 cell CPT,IL-1B inflam inh,D3 ag,DT40 TDP1 no CPT,ClpP mod,DRD3 antagonist
CCN1C(=O)C(=O)N(CC(=O)Nc2ccccc2Oc2ccccc2)C1=O,-14.8%,34.8,3.9,-12.6%,-3.8%,-13.7
COc1ccccc1NC(=O)CSc1nc2ncccc2[nH]1,-6.7%,7.1,-13.4,-14.3%,1.8%,?
CC1=C/C(=N\OC(=O)/C=C/c2ccccc2)C(C)=CC1=O,23.1µM*,-17.2,-5.0,?,-3.0%,9.3
COc1cccc(CN2CCC3(CCC(CNC(=O)c4ccco4)O3)CC2)c1OC (stereo not given),7.0%[9.04 µM],/,/,-20.9%,/,/
COCCCNC(=O)C1CCN(C(=O)c2ccc(-n3ccc4ccccc43)s2)CC1,18.4µM*,/,-5.3,16.4µM*,-0.2%,/
CN(C)c1ccc(NC(=O)CSc2n[nH]c(-c3ccncc3)n2)cc1,8.4%,9.0,9.6,-16.6%,/,13.5
Cn1c2c(c(=O)[nH]c1=O)C(c1ccc(O)cc1)C1=C(N2)c2ccccc2C1=O (stereo not given),10.3µM*,?,6.9,23.1µM*,/,8.4
COc1ccc(CCn2c(=O)c3cccnc3n(Cc3cccc([N+](=O)[O-])c3)c2=O)cc1OC,-22.1%,15.6,-4.8,-23.6%,/,0.3
CCOc1ccc(NC(=O)Cn2cc(C(=O)c3ccccc3)c(=O)c3cc4c(cc32)OCCO4)cc1,-17.6%,/,-4.2,-18.6%,-1.0%,/
O=C(Cc1cccs1)Nc1ccc(Cl)c(S(=O)(=O)N2CCOCC2)c1,-10.4%,5.2,-2.3,?,/,0.4
CC(=O)N1C(=O)c2cccc3cccc(c23)C(=O)N1C(C)=O,-4.7%,24.4,-4.5,-33.3%,25.1µM*,-19.6
COc1ccc(NC(=O)c2cccc(-c3ccc(O)cc3)c2)cn1,14.6µM*,-74.4*,-4.7,20.6µM*,-0.9%,-2.3
Cc1cc2nc(-c3ccc(SCC(=O)Nc4nccs4)nc3)[nH]c2cc1C,16.4µM*,-14.7,9.1,16.4µM*,?,10.1
COc1ccc(/C=N/Nc2c(Cl)cc(Cl)cc2Cl)cc1CN1CCOCC1,16.4µM*,-12.4,1.6,14.6µM*,-3.5%,-3.7
C/C=C/c1ccc(OCC(=O)Nc2cc(OC)c(OC)c(OC)c2)c(OC)c1,13µM*,-11.5,11.2,11.6µM*,-21.2%,24.1
Cc1ccc(C)c2c(C)ccnc12,-14.8%,/,/,-4.4%,4.7%,/
COc1ccccc1CNC(=O)c1cc(-c2ccc(F)cc2OC)n[nH]1,-22.4%,-50.7*,0.7,?,-7.1%,-0.3
CCOc1ccc(-n2cc(-c3ccccc3)c3c(SC(C)C(=O)OC)ncnc32)cc1 (stereo not given),?,36.8,3.2,?,?,7.0
O=C(Nc1ccccc1)c1cc(C2CCCCN2S(=O)(=O)c2ccc(F)cc2F)on1 (stereo not given),-19.4%,11.4,0.3,?,-1.6%,7.8
CC(C)(C)c1cc(-c2n[nH]c(=S)n2-c2ccc(Cl)cc2)n[nH]1,?,4.4,-4.2,?,-1.3%,-12.9
Cc1cccc(Nc2nnc(-c3ccc(C)c(S(=O)(=O)N4CCN(C)CC4)c3)c3ccccc23)c1,20.6µM*,/,-12.7,?,-7.3%,/
Cc1ccccc1-c1nc(NCC2CC2)nc2ccsc12,23.1µM*,-0.5,-15.8,?,4.8%,-11.4
CCN(CC(=O)Nc1c(F)cccc1F)C(=O)c1ccc(OCC(=O)N2CCOCC2)c(OC)c1,11.3%,9.7,0.6,-15.7%,/,-0.9
COc1ccc(C(=O)NCCCN2CCCC2=O)cc1S(=O)(=O)N1CCOCC1,-3.5%,-12.9,-0.4,8.2%,-1.0%,6.2
Cc1cccc(Cn2c(=O)n(Cc3ccccc3)c(=O)c3sc4ccccc4c32)c1,?,/,-15.3,23.1µM*,-17.1%,/
SMILES,TDP1 cell CPT,IL-1B inflam inh,D3 ag,DT40 TDP1 no CPT,ClpP mod,DRD3 antagonist
Cc1ccc2c(CC(=O)NNC(=O)c3ccccc3O)coc2c1,?,92.9,0.0,25.9µM*,/,-13.9
O=C(c1cc(COc2ccc(F)cc2Cl)on1)N1CCCCCC1,?,-7.4,-3.2,?,1.9%,-8.7
CC1(C)CC(=O)CC(=O)/C1=N\Nc1c(Cl)cc(Cl)cc1Cl,?,42.8,-7.0,18.4µM*,1.8%,-2.6
CNS(=O)(=O)c1cn(CC(=O)N2CCN(c3ccc(Cl)cc3)CC2)cc1S(=O)(=O)NC,14.6µM*,/,-6.6,13µM*,0.9%,/
Cc1cc(C)c(C)c(S(=O)(=O)N2CCC(C(=O)N3CC(C)CC(C)C3)CC2)c1C (stereo not given),18.4µM*,-74.7*,-8.5,25.9µM*,-10.7%,5.5
C=C(/C=C/c1ccc(N(C)C)cc1)c1nc2ccccc2s1,0.0891µM*,/,/,0.112µM*,-0.2%,/
CCn1c(SCC(=O)NC)nnc1C(C)C,-5.9%,5.8,-2.7,-17.3%,-0.1%,-51.6*
CC/C(=N\NC(=O)Cc1ccc(Br)cc1)c1cccs1,-11.1%,0.0,1.8,-7.4%,-0.1%,-8.2
CCCCOc1ccc(C(=O)NCC(=O)N2CCN(C(=O)c3ccco3)CC2)cc1,8.0%,-3.8,3.0,-3.5%,-0.8%,11.2
Cc1ccccc1-c1nc(-c2ccc(Br)o2)no1,25.5%,38.5,13.2,4.6%,/,16.9
O=C(NCCN1CCC(n2c(=O)[nH]c3ccccc32)CC1)c1c(F)cccc1F,-23.3%,-64.1*,-12.4,-32.5%,-1.2%,-92.4*
CSc1ccc(CCNC(=O)Cn2ncc3c([nH]c4ccccc43)c2=O)cc1,-3.2%,42.1,-2.8,11.8%,-3.2%,?
COC(=O)c1cccc(F)c1C(=O)c1cccc2ccccc12,7.6%,8.5,-0.1,3.1%,/,14.2
Cn1c(=O)[nH]c(NCCc2ccc(O)cc2)c([N+](=O)[O-])c1=O,28.4%,14.5,-5.3,1.2%,0.5%,1.1
COc1ccc(-c2nc3nc(C)cc(Nc4ccc(C(C)=O)cc4)n3n2)cc1,?,/,3.7,14.6µM*,-5.2%,/
COCCN(C(=O)CSc1ncc(C(F)(F)F)cc1Cl)c1c(N)n(Cc2ccccc2)c(=O)[nH]c1=O,-2.0%,-10.0,6.4,4.8%,0.2%,9.4
C=C[C@H](N)CCC(=O)O,-18.0%,/,/,-1.2%,/,/
C[C@H](NC(=O)[C@H]1N2C(=O)c3ccccc3C2SC1(C)C)C(=O)N1CCC[C@H]1C(=O)O (stereo not given in full),-2.0%,-7.0,7.6,1.2%,-3.9%,14.8
COC(=O)c1scc(-c2ccc(C)cc2)c1S(=O)(=O)N1CCN(c2ccc(F)cc2)CC1,8.2µM*,/,-4.3,1.84µM*,1.5%,/
O=C(NC1CC2CCC1C2)c1ccco1 (stereo not given),9.4%,-17.5,-0.7,?,/,-16.4
COc1ccccc1CNC(=O)c1ccc2nc3[nH]c4ccccc4c3nc2c1,?,-52.9*,5.8,8.2µM*,0.3%,5.8
